Eight compounds from PubChem BioAssay (NCI) can be followed below.

Test systems include HCT-15 colon; HT29 colon; SNB-75 CNS; SNB-19 CNS; U251 CNS; PC-3 prostate; SK-MEL-5 melanoma; UACC-62 melanoma; LOX IMVI melanoma; SK-MEL-28 melanoma; SK-MEL-2 melanoma; EKVX NSCLC; SN12C renal; UO-31 renal; TK-10 renal; ACHN renal; CAKI-1 renal; A498 renal; CCRF-CEM leukemia; MOLT-4 leukemia.
What all share (assay): NCI-60 one-dose screen, 48 h (100 = growth as untreated, 0 = no growth, -100 = all killed)
Details in all cases: 10 µM unless noted

Each structure is given as a SMILES string. This is part of a sample that, as a whole, favours compounds with a hit. Of some 83,000 tested, about 20% had one in any assay.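 Step 1: grow cells in 96-well plates. Step 2: add test compound at a single concentration. Step 3: incubate 48 h. Step 4: record percent growth.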 A number with no mark means an inactive call. The source made the active and inactive calls. Rule for the calls: active = growth percent below 10; inactive = the rest.

Consider `CN(C)c1ccc(/C=N/NC(=O)COc2cc(=O)n(C)c3ccccc23)cc1`, for which the growth with HCT-15 colon is 104%; in the test on HT29 colon it was 108%; in the test on SNB-75 CNS, 76.8%; in the test on SNB-19 CNS it was 88.4%; in the test on U251 CNS, 104%; in the test with PC-3 prostate it was 101%. Besides, the growth in the test with SK-MEL-5 melanoma is 101%; with UACC-62 melanoma it was 88.5%; in the test with LOX IMVI melanoma, 99.8%; with SK-MEL-28 melanoma, 109%; in the test on SK-MEL-2 melanoma, 111%; in the test on EKVX NSCLC, 103%. Also, the growth is 99.5% in the test with SN12C renal; 71.7% with UO-31 renal; 119% in the test on TK-10 renal; 90.6% with ACHN renal; 83.7% in the test on CAKI-1 renal; 104% in the test on A498 renal. For the same compound, the growth in the test on CCRF-CEM leukemia is 106%; with MOLT-4 leukemia it was 104%.
As to `COc1ccc(N=c2nc3sc4cc(Cl)ccc4n3c(N)c2C#N)cc1`, the growth is 99.5% with HCT-15 colon; 36.1% with HT29 colon; 36.9% in the test with SNB-75 CNS; 82% in the test on SNB-19 CNS; 79% with U251 CNS; 58.5% in the test with PC-3 prostate. In addition, the growth was 14.9% with SK-MEL-5 melanoma; 69.3% with UACC-62 melanoma; 83% in the test with LOX IMVI melanoma; 45.8% in the test with SK-MEL-28 melanoma; 58.6% in the test with SK-MEL-2 melanoma; 70.8% with EKVX NSCLC. Also, the growth is 98.4% with SN12C renal; 64.1% in the test with UO-31 renal; 118% in the test on TK-10 renal; 98.2% in the test on ACHN renal; 69.2% with CAKI-1 renal; 100% with A498 renal. Besides, the growth is 89.2% in the test on CCRF-CEM leukemia and 37.7% in the test on MOLT-4 leukemia.
On to `N#Cc1c(-c2ccccc2)nc(SCC2CO2)nc1N1CCOCC1` (stereo not given), for which the growth was 74.2% with HCT-15 colon; 74% with HT29 colon; 34.1% in the test on SNB-75 CNS; 60.9% in the test on SNB-19 CNS; 75.3% with U251 CNS; 36.1% in the test with PC-3 prostate. The growth is 84.9% in the test with SK-MEL-5 melanoma; 51.9% in the test on UACC-62 melanoma; 76.6% in the test with LOX IMVI melanoma; 64.7% in the test with SK-MEL-28 melanoma; 66.9% in the test on SK-MEL-2 melanoma; 78.4% in the test on EKVX NSCLC. In addition, the growth in the test on SN12C renal was 69.9%; in the test on UO-31 renal, 29.5%; in the test on TK-10 renal it was 68.6%; with ACHN renal, 59.2%; with CAKI-1 renal it was 38.6%; with A498 renal, -15.2% (active). The values for the growth with CCRF-CEM leukemia and in the test with MOLT-4 leukemia were 96.6% and 68.6%, respectively.
As to `Cc1cc(NS(=O)(=O)c2ccccc2)c(OS(=O)(=O)c2ccccc2)cc1C`, the growth was 102% in the test on HCT-15 colon; 111% in the test on HT29 colon; 89.5% in the test with SNB-75 CNS; 98.1% with SNB-19 CNS; 99.8% with U251 CNS; 89.7% with PC-3 prostate. Further, the growth in the test on SK-MEL-5 melanoma is 102%; in the test with UACC-62 melanoma it was 94%; with LOX IMVI melanoma it was 99.3%; in the test on SK-MEL-28 melanoma, 112%; in the test with SK-MEL-2 melanoma, 118%; in the test on EKVX NSCLC it was 104%. Also, the growth was 94% in the test with SN12C renal; 73.6% in the test with UO-31 renal; 119% with TK-10 renal; 104% in the test with ACHN renal; 109% with CAKI-1 renal; 89.2% in the test on A498 renal. Besides, the growth in the test on CCRF-CEM leukemia was 97.5%; in the test on MOLT-4 leukemia, 88.5%.
Consider `O=C(CCCCCCCn1cc(-c2cccnc2)nn1)Nc1ccccc1-c1ccccc1`, for which the growth with HCT-15 colon is 24.1%; in the test on HT29 colon it was 39%; in the test on SNB-75 CNS, 92.3%; in the test with SNB-19 CNS, 48.2%; in the test on U251 CNS, 31.1%; with PC-3 prostate, 49.3%. Also, the growth in the test on SK-MEL-5 melanoma was 30.5%; in the test on UACC-62 melanoma, 60.6%; with LOX IMVI melanoma, 57.3%; in the test with SK-MEL-28 melanoma, 71%; in the test with SK-MEL-2 melanoma, 87.9%; in the test on EKVX NSCLC it was 64.9%. Further, the growth in the test with SN12C renal was 25.8%; in the test on UO-31 renal, 62%; in the test with TK-10 renal, 84%; in the test on ACHN renal, 54.8%; in the test with CAKI-1 renal, 17%; in the test with A498 renal, 83.3%. The growth was 59.9% in the test on CCRF-CEM leukemia and 47.4% in the test with MOLT-4 leukemia.
As for `O=C1C(Cl)C(c2ccccc2Cl)N1n1cnnc1` (stereo not given), the growth in the test on HCT-15 colon is 101%; in the test with HT29 colon, 103%; with SNB-75 CNS, 74%; in the test with SNB-19 CNS, 93%; in the test with U251 CNS, 99.6%; with PC-3 prostate, 88%. Besides, the growth was 97.3% in the test with SK-MEL-5 melanoma; 94.7% in the test with UACC-62 melanoma; 91.4% with LOX IMVI melanoma; 96.4% in the test on SK-MEL-28 melanoma; 102% in the test on SK-MEL-2 melanoma; 99.8% with EKVX NSCLC. The growth in the test with SN12C renal is 100%; in the test with UO-31 renal, 83.3%; in the test with TK-10 renal, 102%; in the test on ACHN renal it was 96.8%; in the test on CAKI-1 renal, 85.6%; in the test on A498 renal, 93.9%. For the same compound, the figures for the growth with CCRF-CEM leukemia and in the test on MOLT-4 leukemia were 98.6% and 101%, respectively.
In the case of `COc1cccc(-c2cnco2)c1OCc1c(C)c(COc2c(OC)cccc2-c2cnco2)c(C)c(COc2c(OC)cccc2-c2cnco2)c1C`, the growth is 89.6% with HCT-15 colon; 32.7% with HT29 colon; 13% with SNB-75 CNS; 67.4% with SNB-19 CNS; 40% in the test on U251 CNS; 71.3% in the test on PC-3 prostate. Also, the growth with SK-MEL-5 melanoma is 45.3%; in the test on UACC-62 melanoma, 42.2%; in the test with LOX IMVI melanoma it was 45.6%; with SK-MEL-28 melanoma, 55.7%; in the test on SK-MEL-2 melanoma, 60.9%; in the test with EKVX NSCLC, 52.8%. Moreover, the growth in the test on SN12C renal is 51.4%; in the test with UO-31 renal, 30.8%; in the test on TK-10 renal, 28.1%; in the test with ACHN renal, 29.6%; in the test on CAKI-1 renal it was 88.7%; in the test with A498 renal, -13.6% (active). In addition, the growth was 94.5% with CCRF-CEM leukemia and 91.2% with MOLT-4 leukemia.
In the case of `CCOC(=O)c1nnn(-c2ccccc2)c1C1=CN(C)CCC1`, the growth was 99% with HCT-15 colon; 99.1% in the test on HT29 colon; 89.8% with SNB-75 CNS; 108% with SNB-19 CNS; 102% in the test with U251 CNS; 96.4% in the test with PC-3 prostate. In addition, the growth was 105% in the test on SK-MEL-5 melanoma; 100% with UACC-62 melanoma; 97.3% in the test with LOX IMVI melanoma; 111% in the test on SK-MEL-28 melanoma; 103% with SK-MEL-2 melanoma; 99% in the test with EKVX NSCLC. Also, the growth in the test on SN12C renal is 106%; in the test on UO-31 renal, 82%; in the test on TK-10 renal, 96.6%; with ACHN renal, 100%; in the test with CAKI-1 renal, 97.8%; in the test on A498 renal, 101%. The growth is 109% in the test on CCRF-CEM leukemia and 97.3% with MOLT-4 leukemia.
